Results taken from PubChem BioAssay (NCI).
This is part of a sample that, as a whole, favours compounds with a hit. Of some 83,000 tested, about 20% had one in any assay.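 In brief: 96-well plates, 48 h treatment, single concentration, percent growth endpoint.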 The source made the active and inactive calls. Rule for the calls: active = growth percent below 10; inactive = the rest.

Experiments:
Assay in all cases: NCI-60 one-dose screen, 48 h (100 = growth as untreated, 0 = no growth, -100 = all killed)
Settings in all cases: 10 µM unless noted
[1] = system: NCI-H23 lung
[2] = system: NCI-H322M lung
[3] = system: HOP-62 NSCLC
[4] = system: NCI-H460 lung
[5] = system: HOP-92 NSCLC
[6] = system: NCI-H522 lung
[7] = system: A549/ATCC NSCLC
[8] = system: 786-0 renal
[9] = system: COLO 205 colon

Measured: growth

Clc1ccc(N2N=C(c3cccc(Nc4ccncc4)c3)CC2c2ccc3c(c2)OCO3)cc1 (configuration not stated)
inactive: [1] 83.6% | [2] 68.6% | [3] 42.4% | [5] 47.9% | [6] 57.2% | [7] 36.4% | [8] 56.9%
active: [4] -65.4% | [9] -52.8%

NC(=S)N/N=C/c1ccc(OC(=O)COc2cc(Cl)c(Cl)cc2Cl)cn1
inactive: [1] 28.1% | [2] 57.2% | [3] 85.6% | [4] 79.9% | [5] 48.6% | [6] 23.8% | [7] 107% | [8] 19.9% | [9] 117%

CCCCCCCCCCCCC1CCC/C=C\CCC(=O)O1 (configuration not stated)
inactive: [1] 88.6% | [2] 117% | [3] 111% | [4] 104% | [5] 111% | [6] 91.8% | [7] 55% | [8] 95.4% | [9] 101%

CC(=O)O[C@H]1CC[C@@]2(C)[C@@H](CC[C@@H]3[C@@H]2CC[C@@]2(C)[C@H]3CC[C@]2(O)C(C)=O)C1
inactive: [1] 101% | [3] 95.3% | [4] 105% | [5] 101% | [6] 96.8% | [7] 92.1% | [8] 98.1% | [9] 107%

Cn1c(COC(=O)N2CCCCC2)nc2c(N3CCOCC3)nc(-c3ccccc3)nc21
inactive: [2] 37.4%
active: [1] -75.9% | [3] -31.3% | [4] -55.9% | [5] -64.7% | [6] -53.2% | [7] -39.7% | [8] -75.1% | [9] -60.2%

Cc1ccc(S(=O)(=O)Nc2ccc(Cl)cc2)cc1
inactive: [1] 91.6% | [2] 94% | [3] 98.4% | [4] 105% | [5] 86.9% | [6] 104% | [7] 94% | [8] 100% | [9] 111%

O=C(N/N=C/c1ccc(F)cc1)c1ccccc1Nc1cccc(C(F)(F)F)c1
inactive: [1] 104% | [2] 111% | [3] 109% | [4] 101% | [6] 92.8% | [7] 53.3% | [8] 95.5% | [9] 120%

COc1ccc(C(O)c2cc3c(N)c(C(=O)Nc4ccc(Br)cc4)sc3nc2C)cc1 (configuration not stated)
active: [4] 6.2% | [6] 6.85%
inactive: [1] 38.1% | [2] 39.4% | [3] 23% | [5] 44.1% | [7] 24.3% | [8] 50.3% | [9] 11.3%

CC[C@H](CC[C@@H](C)[C@H]1CC[C@H]2[C@@H]3CC=C4C[C@@H](OCCc5nn[nH]n5)CC[C@]4(C)[C@H]3CC[C@]12C)C(C)C
inactive: [1] 97.7% | [3] 98.4% | [4] 109% | [5] 147% | [6] 82.9% | [7] 93.7% | [8] 101% | [9] 118%

O=S(=O)(NCCCNc1nccc(-c2c(-c3ccc(F)c(O)c3)nc3sccn23)n1)c1ccc(F)cc1
active: [1] 2.45% | [2] 5.97% | [4] 6.31% | [5] 6.16% | [6] -9.08%
inactive: [3] 19.9% | [7] 10.2% | [8] 14.1% | [9] 11.5%

O=C(CN1CCOCC1)Nc1ccc2ncnc(Nc3ccc(Oc4cccc(F)c4)c(Cl)c3)c2c1
inactive: [1] 96.7% | [2] 20.1% | [3] 84.9% | [4] 80.2% | [5] 67.4% | [6] 20.7% | [7] 66.3% | [8] 74.3% | [9] 91.7%

Clc1nc(Cl)c2ncn(CC3(Cn4cnc5c(Cl)nc(Cl)nc54)COC3)c2n1
active: [1] -70.2% | [3] -82.3% | [4] -65.5% | [5] -91.9% | [6] -89.1% | [7] -77% | [8] -98.7% | [9] -76.6%

O=C(Nc1cccc(Cl)c1)c1cc(Cl)ccc1O
active: [1] 0.837% | [2] 4.17% | [3] 5.65% | [4] 2.08% | [5] -32% | [6] -2.31% | [8] 5.54%
inactive: [7] 14.7% | [9] 78.6%

CC(C)Cc1ccc(C(C)C(=O)NCc2ccc(Cn3c(=O)sn(-c4ccc(Cl)cc4)c3=O)cc2)cc1 (configuration not stated)
inactive: [1] 85.6% | [2] 90.2% | [3] 85.7% | [4] 61.1% | [5] 75.7% | [6] 91.9% | [7] 75.4% | [8] 85.3% | [9] 74%
